These results are taken from PMC4081100, “A DNA-binding-site landscape and regulatory network analysis for NAC transcription factors in Arabidopsis thaliana”.

Holding throughout (assay): universal protein binding microarray (PBM); transcription factors of Arabidopsis thaliana; high values mean tight binding
For test [1], the target named is T1, GST-ANAC092(1-176) (Arabidopsis thaliana, UniProt Q9FKA0 1-176).
T1 sequence: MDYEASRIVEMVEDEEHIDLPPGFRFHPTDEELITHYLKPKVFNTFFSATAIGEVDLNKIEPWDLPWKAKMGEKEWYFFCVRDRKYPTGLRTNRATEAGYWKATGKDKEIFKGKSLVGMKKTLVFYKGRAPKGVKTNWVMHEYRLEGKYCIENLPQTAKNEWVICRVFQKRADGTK
The note with it: protein: recombinant; tags: GST; chain copies: 2; dsDNA, one strand shown. An outline of the steps: (§1)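 GST-tagged proteins (NAC-domain, full-length or DNA-binding-domain) were induced in cells, with zinc acetate supplied for zinc-finger proteins, then purified on glutathione–Sepharose 4B. Each was tested in duplicate at 200 to 500 nM final on custom all-10-mer Agilent 4 × 180K arrays rendered double-stranded by primer extension. The binding value is the normalised enrichment score (E-score) across gapped and ungapped 8-mers.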

Test [2] concerns the target GST-NTL6(1-168) (Arabidopsis thaliana, UniProt Q9SCK6 1-168). Particulars: protein: recombinant; tags: GST; chain copies: 2; dsDNA, one strand shown. An outline of the steps: as §1
The target of test [3] is T2, GST-ANAC019 NAC domain (Arabidopsis thaliana, UniProt Q9C932 14-162).
T2 sequence: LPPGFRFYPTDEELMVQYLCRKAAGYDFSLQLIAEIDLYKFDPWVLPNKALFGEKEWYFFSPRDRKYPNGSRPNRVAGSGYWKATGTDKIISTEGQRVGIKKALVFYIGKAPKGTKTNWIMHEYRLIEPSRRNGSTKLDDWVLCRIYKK
The note with it: protein: recombinant; tags: GST; chain copies: 2; dsDNA, one strand shown. In short, it runs like this:
as §1

For test [4], the target named is T3, GST-ANAC092(1-285) full length (Arabidopsis thaliana, UniProt Q9FKA0 1-285).
T3 sequence: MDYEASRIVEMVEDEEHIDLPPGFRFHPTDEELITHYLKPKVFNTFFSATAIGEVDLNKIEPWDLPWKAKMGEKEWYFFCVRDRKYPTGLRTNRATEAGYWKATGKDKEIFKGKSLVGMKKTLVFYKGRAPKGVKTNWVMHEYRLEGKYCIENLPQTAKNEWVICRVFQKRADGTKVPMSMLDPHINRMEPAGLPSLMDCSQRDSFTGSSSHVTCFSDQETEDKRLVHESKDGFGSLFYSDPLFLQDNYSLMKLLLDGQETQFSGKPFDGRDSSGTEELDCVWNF
Particulars: protein: recombinant; tags: GST; chain copies: 2; dsDNA, one strand shown. In short, it runs like this:
as §1

The target of test [5] is T4, GST-NTL8 NAC domain (Arabidopsis thaliana, UniProt Q9XIN7 14-156).
T4 sequence: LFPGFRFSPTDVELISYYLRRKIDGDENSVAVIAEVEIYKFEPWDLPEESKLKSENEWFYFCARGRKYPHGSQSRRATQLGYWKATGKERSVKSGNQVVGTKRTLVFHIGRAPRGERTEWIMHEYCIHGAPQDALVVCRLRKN
Particulars: protein: recombinant; tags: GST; chain copies: 2; dsDNA, one strand shown. In short, it runs like this: as §1

Test [6] concerns the target T5, GST-SND1(1-203) (Arabidopsis thaliana, UniProt Q9LPI7 1-203).
T5 sequence: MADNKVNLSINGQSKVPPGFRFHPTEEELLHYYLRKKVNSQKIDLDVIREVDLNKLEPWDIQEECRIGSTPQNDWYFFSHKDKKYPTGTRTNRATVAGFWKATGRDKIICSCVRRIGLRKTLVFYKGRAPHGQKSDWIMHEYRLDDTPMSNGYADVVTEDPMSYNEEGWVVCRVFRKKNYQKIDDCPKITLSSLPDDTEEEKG
The note with it: protein: recombinant; tags: GST; chain copies: 2; dsDNA, one strand shown. In short, it runs like this:
as §1

Test [7] concerns the target T6, GST-VND3 NAC domain (Arabidopsis thaliana, UniProt Q9FH59 12-162).
T6 sequence: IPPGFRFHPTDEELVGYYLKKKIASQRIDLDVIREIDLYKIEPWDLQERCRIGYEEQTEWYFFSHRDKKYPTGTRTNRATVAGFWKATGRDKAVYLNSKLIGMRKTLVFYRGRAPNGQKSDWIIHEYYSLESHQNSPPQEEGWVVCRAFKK
Particulars: protein: recombinant; tags: GST; chain copies: 2; dsDNA, one strand shown. An outline of the steps:
as §1

Test [8] addresses T7, GST-ANAC055(1-171) (Arabidopsis thaliana, UniProt Q9LDY8 1-171).
T7 sequence: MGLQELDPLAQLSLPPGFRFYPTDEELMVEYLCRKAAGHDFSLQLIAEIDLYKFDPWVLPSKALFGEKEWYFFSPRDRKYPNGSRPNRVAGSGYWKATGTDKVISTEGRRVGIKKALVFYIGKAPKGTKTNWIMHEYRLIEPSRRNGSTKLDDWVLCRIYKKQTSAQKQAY
Particulars: protein: recombinant; tags: GST; chain copies: 2; dsDNA, one strand shown. In short, it runs like this:
as §1

The target in test [9] is T8, GST-ATAF1 NAC domain (Arabidopsis thaliana, UniProt Q39013 7-158).
T8 sequence: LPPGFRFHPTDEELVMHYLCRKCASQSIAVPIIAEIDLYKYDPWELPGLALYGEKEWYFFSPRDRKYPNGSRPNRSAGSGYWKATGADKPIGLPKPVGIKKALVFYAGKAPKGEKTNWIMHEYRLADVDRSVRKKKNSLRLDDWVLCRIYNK
The note with it: protein: recombinant; tags: GST; chain copies: 2; dsDNA, one strand shown. In short, it runs like this:
as §1

The target in test [10] is T9, GST-NST2(1-184) (Arabidopsis thaliana, UniProt Q9M274 1-184).
T9 sequence: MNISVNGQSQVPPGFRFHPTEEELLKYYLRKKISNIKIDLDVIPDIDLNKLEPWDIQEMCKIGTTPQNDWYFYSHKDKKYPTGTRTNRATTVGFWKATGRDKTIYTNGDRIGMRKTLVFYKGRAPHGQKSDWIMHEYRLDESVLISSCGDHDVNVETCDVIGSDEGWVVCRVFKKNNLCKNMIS
The note with it: protein: recombinant; tags: GST; chain copies: 2; dsDNA, one strand shown. An outline of the steps: as §1

In test [11] the target is T10, GST-VND7 NAC domain (Arabidopsis thaliana, UniProt Q9C8W9 9-158).
T10 sequence: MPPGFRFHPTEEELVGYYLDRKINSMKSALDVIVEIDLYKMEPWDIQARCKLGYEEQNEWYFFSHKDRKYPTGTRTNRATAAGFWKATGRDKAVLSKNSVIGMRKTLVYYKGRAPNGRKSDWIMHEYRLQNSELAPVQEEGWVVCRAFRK
Particulars: protein: recombinant; tags: GST; chain copies: 2; dsDNA, one strand shown. In short, it runs like this: as §1

Test [12] has as its target GST-WRKY1(266-371) (Arabidopsis thaliana, UniProt Q9SI37 266-371). Particulars: protein: recombinant; tags: GST; dsDNA, one strand shown. In short, it runs like this: as §1
Test [13] concerns the target T11, GST-NAP(1-166) (Arabidopsis thaliana, UniProt O49255 1-166).
T11 sequence: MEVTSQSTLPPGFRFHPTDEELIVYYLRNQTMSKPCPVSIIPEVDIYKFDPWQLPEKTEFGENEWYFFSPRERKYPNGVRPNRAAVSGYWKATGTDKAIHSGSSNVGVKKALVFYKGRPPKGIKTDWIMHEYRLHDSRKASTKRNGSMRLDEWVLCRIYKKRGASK
Particulars: protein: recombinant; tags: GST; chain copies: 2; dsDNA, one strand shown. An outline of the steps: as §1

Chain of GST-NTL6(1-168) (Q9SCK6 1-168): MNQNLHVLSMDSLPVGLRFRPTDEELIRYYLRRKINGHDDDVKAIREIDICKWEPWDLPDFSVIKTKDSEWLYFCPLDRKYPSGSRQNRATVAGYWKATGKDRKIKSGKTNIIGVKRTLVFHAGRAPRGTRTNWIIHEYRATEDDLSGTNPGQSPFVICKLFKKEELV
Chain of GST-WRKY1(266-371) (Q9SI37 266-371): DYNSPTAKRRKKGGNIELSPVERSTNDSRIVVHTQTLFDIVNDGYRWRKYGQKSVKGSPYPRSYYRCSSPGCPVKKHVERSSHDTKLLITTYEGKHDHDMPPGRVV

As to CAGGGAAA, the binding signal in test [1] is 0.141 E-score; in [2], 0.0693 E-score; in test [3] it was 0.115 E-score; in test [4], 0.102 E-score; in test [5], 0.407 E-score; in test [6] it was 0.0967 E-score. Besides, in [7], the binding signal worked out at 0.0593 E-score.
On to AAGGAATG, for which the binding signal in test [1] came to 0.153 E-score; in [2], 0.422 E-score; in test [3], 0.0613 E-score; in [8], 0.0506 E-score; in [9], 0.07 E-score; in test [4], 0.115 E-score. In addition, the binding signal in test [10] amounted to 0.196 E-score; in test [5], 0.293 E-score; in test [6], 0.227 E-score; in test [11], 0.0905 E-score; in [12], 0.0844 E-score.
Consider ACAGGGAA, for which the binding signal in [1] turned out to be 0.128 E-score; in test [2], 0.239 E-score; in test [8] it was 0.0748 E-score; in [13], 0.0751 E-score; in test [10], 0.0924 E-score; in test [5], 0.409 E-score. Besides, the binding signal is 0.108 E-score in [6] and 0.115 E-score in [7].
For CCAAGCAA, the binding signal worked out at 0.31 E-score in [1]; 0.309 E-score in [2]; 0.147 E-score in test [3]; 0.0877 E-score in [8]; 0.0528 E-score in test [9]; 0.356 E-score in [4]. Also, the binding signal in [10] stood at 0.295 E-score; in test [5], 0.0676 E-score; in test [6] it was 0.405 E-score; in test [7], 0.119 E-score.
As for ACTTTCCT, the binding signal in [2] is 0.292 E-score; in test [8], 0.171 E-score; in test [9], 0.0923 E-score; in test [4], 0.0813 E-score; in test [10], 0.144 E-score; in test [5], 0.4 E-score. The binding signal in test [6] came out at 0.145 E-score; in test [11] it was 0.121 E-score; in test [12], 0.171 E-score.
On to ACGCGACC, for which the binding signal stood at 0.283 E-score in test [1]; 0.0639 E-score in [3]; 0.423 E-score in test [4]; 0.0828 E-score in test [10]; 0.367 E-score in test [6]; 0.0778 E-score in [11]. Also, in test [12], the binding signal came to 0.342 E-score.
On to CACTCAAC, for which the binding signal in test [1] was 0.4 E-score; in test [2] it was 0.0871 E-score; in test [3], 0.151 E-score; in test [8], 0.139 E-score; in [9], 0.0909 E-score; in [4], 0.424 E-score. For the same sequence, the binding signal in test [10] came to 0.237 E-score; in [6] it was 0.243 E-score; in test [7], 0.089 E-score.
